Compound activity as filed in PubChem.
mIDH1 inhibitor = qHTS for Inhibitors of mutant isocitrate dehydrogenase 1 (IDH1): qHTS; Isocitrate dehydrogenase [NADP] cytoplasmic (Homo sapiens), O75874; IDH1-R132H enzyme, NADPH consumption, diaphorase/resazurin fluorescence; Potency, µM (doses to about 76.6 µM), inactives show at the top dose activity change, negative = inhibition, usual class: inhibitors; hit rate 0.093% among 390,000; AID 602179, 2012; also: potency is read from the fitted curve at half-maximal effect; % is scaled to controls: 0 for no effect and ±100 for the full control effect; nearly all actives have a fitted effect of over 65% in size
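IDH1-R132H (0.5 ug/mL) preincubated 30 min with compound, then NADPH (0.016 mM) and alpha-KG (2 mM) added; 80 min at RT, pH 7.5. Remaining NADPH coupled via diaphorase/resazurin to fluorescence (540/590 nm); concentration-response curves normalized to no-enzyme control.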
LDHA inh = qHTS assay for inhibitors of human lactate dehydrogenase. L-lactate dehydrogenase A chain (Homo sapiens), P00338. purified LDHA, NADH/diaphorase-resazurin fluorescence; active compounds read low. activity change, % (values are at about 110 or 230 µM). hit rate 0.15% among 480,000; in the data active = activity change below about -30%; inconclusive = mostly about -25% to -30%;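 also: plate controls were DMSO wells for no effect and wells without enzyme for full effect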
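Enzyme activity of human lactate dehydrogenase 5 (2 nM; 0.06 mM NADH, 0.2 mM pyruvate, 5 min, RT) is measured via a resazurin/diaphorase fluorescence readout of residual NADH.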
A549 tox = Nrf2 qHTS screen for inhibitors: counterscreen for cytotoxicity; A549 ARE-Fluc cells, CellTiter-Fluor viability, 18-24 h; Potency, µM (series often up to 46 µM), for the others: at the top dose activity change, negative = cytotoxicity, usual class: inhibitors; hit rate 0.16% among 390,000; AID 504648, 2011; also: potency is read from the fitted curve at half-maximal effect; % is scaled to controls: 0 for no effect and ±100 for the full control effect
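A549 ARE_Fluc cells in 5% FBS OPTI-MEM were exposed to compounds in concentration-response for 18-24 h at 37 deg C. Viability was read by CellTiter-Fluor fluorescence (Ex 405/Em 525) after 30 min, before the luciferase read.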
Nrf2 ARE act = qHTS of Nrf2 Activators | AREc32 ARE-luciferase reporter (MCF7-derived line), luminescence, 24 h | hit rate 0.31% among 410,000 | Potency, µM (doses to about 46.1 µM), without a hit: at the highest dose activation, actives largely listed as activators; also: potency is read from the fitted curve at half-maximal effect; % of control where 0% means no effect; nearly all actives have a fitted effect of over 65% in size
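Luminescent ARE reporter assay in AREc32_Fluc cells: overnight plating at 37 deg C, 24 hr compound incubation, Steady-Glo added, 30 min RT before reading.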
ALOX12 inh = Primary qHTS assay for inhibitors of human arachidonate 12S-lipoxygenase (ALOX12): Round 2; Polyunsaturated fatty acid lipoxygenase ALOX12 (Homo sapiens), P18054; purified 12hLO, xylenol orange hydroperoxide absorbance; Potency, µM (top dose mostly 108 µM), without a hit: at the top dose activity change, negative = inhibition, usual class: inhibitors; hit rate 1.1% among 580,000; AID 1671190, 2021; also: potency is read from the fitted curve at half-maximal effect; % is scaled to controls: 0 for no effect and ±100 for the full control effect
Target sequence (P18054 whole entry, looked up): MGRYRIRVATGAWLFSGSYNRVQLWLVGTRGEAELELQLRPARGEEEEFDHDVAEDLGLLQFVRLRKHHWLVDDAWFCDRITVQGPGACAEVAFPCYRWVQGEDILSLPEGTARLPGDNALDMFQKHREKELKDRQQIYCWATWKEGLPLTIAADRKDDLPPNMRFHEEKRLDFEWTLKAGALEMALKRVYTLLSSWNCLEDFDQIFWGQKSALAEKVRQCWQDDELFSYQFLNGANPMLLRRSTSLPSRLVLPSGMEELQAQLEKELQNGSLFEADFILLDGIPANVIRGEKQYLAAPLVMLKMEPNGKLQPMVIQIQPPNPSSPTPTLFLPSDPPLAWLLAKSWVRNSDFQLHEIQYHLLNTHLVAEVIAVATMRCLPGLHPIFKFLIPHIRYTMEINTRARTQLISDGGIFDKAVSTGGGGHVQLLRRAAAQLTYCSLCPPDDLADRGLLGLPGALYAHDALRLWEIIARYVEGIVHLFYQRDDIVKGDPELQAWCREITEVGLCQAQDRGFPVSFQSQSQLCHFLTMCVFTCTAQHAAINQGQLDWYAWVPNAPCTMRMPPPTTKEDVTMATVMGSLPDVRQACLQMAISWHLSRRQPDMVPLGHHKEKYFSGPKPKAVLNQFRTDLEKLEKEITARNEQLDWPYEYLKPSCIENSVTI
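Hydroperoxide product was detected by ferrous iron/xylenol orange as the 573 to 405 nm absorbance ratio. Arachidonic acid at 40 uM (final) was turned over for 30 min at room temperature by 150 nM human 12hLO, pH 7.0 Hepes buffer, after 15 min compound preincubation.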
Nrf2 inh = Nrf2 qHTS screen for inhibitors. hit rate 2.1% among 360,000. Potency, µM (top dose mostly 46 µM), without a hit: at the top dose activity change, negative = inhibition, hits mostly inhibitors. A549 ARE-Fluc reporter, luciferase luminescence, 18-24 h; also: potency is read from the fitted curve at half-maximal effect; % is scaled to controls: 0 for no effect and ±100 for the full control effect; nearly all actives have a fitted effect of over 60% in size
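Two sequential reads on A549 ARE_Fluc cells exposed to compound for 18-24 h: a CellTiter-Fluor fluorescence read for viability, then a luciferase luminescence read for Nrf2/ARE activity.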
An asterisk follows results filed as active; ? = inconclusive; . = no result given; [ ] = another dose, or the depositor's remark. A selection: hits, their analogues and other compounds. The true share with any hit is near 2.7%. Unless noted, calls follow the shape of the dose curve; as a rule, active = well fitted curve in the direction sought with a large enough effect; inconclusive = small, poorly fitted or top-dose-only effect, or another doubt; inactive = no such curve, though single readings can be large; an effect the other way counts as inactive or inconclusive.

SMILES | mIDH1 inhibitor | LDHA inh | A549 tox | Nrf2 ARE act | ALOX12 inh | Nrf2 inh
O=C(NCCCc1ccccc1)C1CCCN(C(=O)Cc2c[nH]c3ccccc23)C1 (stereo not given) | . | -3.4 | . | . | 2.9% | .
CN1CCN(CCOCCOc2ccc(Br)cc2Cl)CC1 | -8.0% | -37.5* | 11.2% | -0.5% | -21.9% | 2.3%
O=C(/C=C/c1ccccc1Br)c1ccc2c(c1)OCO2 | 10.9% | 2.9 | 7.7% | ? | -11.1% | ?
CN(Cc1ccccc1)C(=O)C[C@@H]1O[C@H](CNC(=O)c2ccno2)[C@@H](O)[C@H]1O | . | . | . | . | 28.2µM* | .
COc1ccc(C(=O)c2c(N)c(C(=O)Nc3ccccc3OC)c3ccccn23)cc1 | . | 2.8 | . | . | -24.4% | .
CN(C(=O)c1ccc(NC(=O)Cc2cccc(NC(=O)C3CCCN(C(=O)C4CCCC4)C3)c2)cc1)C1CCCC1 (stereo not given) | -17.0% | -6.9 | -10.9% | 4.8% | 11.7% | 18.4µM*
O=C(Nc1ccc2ccccc2n1)c1ccccc1Br | 16.2% | -7.1 | 0.4% | 11.2µM* | -14.4% | ?
Cc1ccc(NC(=O)c2cc[n+]([O-])cc2)cc1Cl | . | ? | . | . | -29.0% | .
Cc1c(/C=C(/C#N)c2ccccn2)cc(C#N)n1C | . | -8.5 | . | . | 35.5µM* | .
ClCC(Cl)C[n+]1cccc2ccccc21 (stereo not given) | . | -47.2* | . | . | ? | .
O=[N+]([O-])c1ccccc1-c1ccc(C(=S)N2CCCCC2)o1 | 2.6% | 5.3 | 3.2% | 25.7% | 0.0% | ?
Cc1onc(-c2ccccc2)c1C(=O)Nc1ccncc1 | 3.0% | -12.2 | 2.7% | -0.1% | 29.8% | 7.7%
O=C(CC1CCCC1)N1CCCCCC1c1nnc(-c2ccccc2)o1 (stereo not given) | . | . | . | . | 14.3% | .
CN(C)C(=O)c1ccc(NC(=O)c2cccc(S(=O)(=O)N3CCN(Cc4ccccc4)CC3)c2)cc1 | 0.0% | 0.9 | -4.5% | 0.1% | -19.9% | 18.4µM*
Cc1ccc(C(=O)NC2(O)C(=O)c3ccccc3C2=O)cc1C | 12.9% | 1.6 | 5.0% | 13.1% | 20µM* | 1.4%
CC1=C(C(=O)OCc2ccccc2)C2(C(=O)Nc3ccc(Br)cc32)C(C(=O)OCc2ccccc2)=C(N)O1 (stereo not given) | . | 7.0 | . | . | -27.1% | .
Cc1cccc(-c2nnc(-c3cccc(NC(=O)Cc4cccs4)c3)o2)c1 | 0.5% | -2.9 | ? | 3.7% | 9.2% | 20.6µM*
CN(C)c1ccc2nc3ccc(=[N+](C)C)cc-3sc2c1 | 44.7% | 9.9 | ? | -2.1% | ? | 11.6µM*
Cc1ccc(C(=O)/C=C/c2ccccc2[N+](=O)[O-])cc1 | 1.2% | -2.6 | 3.2% | 0.7% | -12.6% | ?
Cc1cc(NC(=O)c2ccccc2C(F)(F)F)ccc1N1CCN(C)CC1 | . | 0.9 | . | . | -23.8% | .
Cc1sc(-c2nc(-c3ccc(F)cc3)no2)cc1S(=O)(=O)Nc1ccc(F)cc1 | . | 1.6 | . | . | -4.9% | .
CCNC(=O)N(C)Cc1nc(-c2ccc(Cl)cc2)no1 | . | -2.8 | . | . | 20.4% | .
COc1ccc(C(=O)OC(C)C(=O)Nc2c(C)n(C)n(-c3ccccc3)c2=O)cc1 (stereo not given) | . | 2.9 | . | . | ? | .
O=C(c1ccc2c(c1)CCC2)N1C[C@H]2CC[C@@H]1CN(Cc1cscn1)C2 | . | . | . | . | 46.8% | .
Cc1ccc(/C=N/N(C)S(=O)(=O)c2ccc(C)cc2)cc1 | 5.5% | -0.1 | -1.4% | -0.3% | 57.2% | 25.9µM*
SMILES | mIDH1 inhibitor | LDHA inh | A549 tox | Nrf2 ARE act | ALOX12 inh | Nrf2 inh
O=C1CCN(Cc2cccc(F)c2)CCCC(CO)CCN1 (stereo not given) | . | . | . | . | 54.7% | .
COc1cccc(Nc2nc3ccccc3nc2C(=O)OCC(C)C)c1 | . | 33.1 | . | . | ? | .
COc1ccc(CNC(=O)Cc2c(C)c3ccc(OC)c(OC)c3oc2=O)cc1OC | . | 4.9 | . | . | 4.5% | .
Cn1c(CNC(=O)c2ccccc2Br)nnc1SCC(=O)N1CCOCC1 | . | -5.0 | . | . | 6.9% | .
Cc1oc2cc(OCC(=O)N3CCCC(C(=O)O)C3)ccc2c(=O)c1-c1ccc(Cl)cc1 (stereo not given) | . | -4.2 | . | . | 4.4% | .
Cc1cc(N2CCCC2=O)cc(C)c1S(=O)(=O)NCCOc1ccc(C(C)(C)C)cc1 | 4.7% | -1.9 | -16.3% | 0.4% | ? | ?
Cc1ccc(C)c(NS(=O)(=O)c2ccc3c(c2)Cc2cc(S(=O)(=O)Nc4cc(C)ccc4C)ccc2-3)c1 | -3.6% | -5.6 | -29.6% | 11.7% | -1.7% | 13µM*
COc1ccc(NC(=O)Nc2ccc(Cc3ccncc3)cc2)c(OC)c1 | 2.4% | -6.9 | -5.7% | 0.3% | -14.0% | 16.4µM*
Cc1ccc(-c2cc3n(c2)CCc2ccccc2-3)cc1 | . | -10.3 | . | . | 15.8µM* | .
CCCn1c(SCc2nc3ccccc3s2)n[nH]c1=O | -4.1% | -2.9 | 3.9% | 9.7% | 36.6% | ?
Cc1cccc(N2CCN(c3ncnc4onc(-c5ccc(F)cc5)c34)CC2C)c1 (stereo not given) | -16.1% | 10.3 | 9.1% | 9.0% | -6.5% | 24.1%
CCCCn1c(=O)n(CC(=O)Nc2ccc(F)c(F)c2)c(=O)c2c1ncn2CCC(C)C | . | 4.3 | . | . | -25.2% | .
Cc1ccc(C(Nc2ccccn2)c2ccc3cccnc3c2O)cc1 (stereo not given) | -12.8% | 5.5 | -7.3% | -0.8% | 17.8µM* | ?
Cc1ccc2[nH]c(C(=O)O)cc2c1 | . | 26.2 | . | . | ? | .
Oc1ccc(-c2nc3ccc4ccccc4c3c3c2CCC3)cc1O | -22.0% | 6.8 | 22.8% | 9.0% | 2µM* | 12.9%
CSC1=NC(C)(C)C=C(/C=C/c2ccc(Cl)cc2Cl)N1 | 2.8% | 11.8 | 3.4% | 25.1µM* | ? | 15.8%
O=C(CNC(=O)c1cccc(Cl)c1)OC(C(=O)Nc1cc(C(F)(F)F)ccc1Cl)c1ccccc1 (stereo not given) | . | 1.1 | -25.4% | . | . | 23.1µM*
COc1ccc(-c2cccc(CN3CCCC(C)(NC(C)=O)C3)c2)cc1OC (stereo not given) | . | . | . | . | -9.3%[176 µM] | .
C#CCN1CCN(CC#N)CC12CCOC(C)(C)C2 (stereo not given) | . | -0.3 | . | . | ? | .
COc1ccc(-c2cc(C(=O)NC3CCNCC3)c3c(C)nn(-c4ccccc4)c3n2)cc1 | . | . | . | . | 25.1µM* | .
CCc1cccc(NC(=O)COC(=O)c2cc(C)nc3ccccc23)c1 | . | 5.6 | . | . | -7.4% | .
